Assay results reported in PubChem BioAssay (Tox21).
Values without a mark were called inactive. Calls of active or inactive are those of the source. Calls follow the shape of the dose curve; as a rule, active = well fitted curve in the direction sought with a large enough effect in the repeat runs; inconclusive = weak or mixed curves; inactive = flat fitted curve, though single readings scatter.

Experiment: qHTS assay to test for compound auto fluorescence at 590 nm (red) in HepG2 cells (AID 720674)
Settings: HepG2 autofluorescence, red 540/590 nm, 1 h; series mostly up to 46 µM; fluorescence, relative to Rose Bengal: at the top concentration
Excerpt: U.S. Tox21 Program National Center for Advancing Translational Sciences [NCATS] NIH Chemical Genomics Center [NCGC] U.S. Environmental Protection Agency [EPA] National Institutes of Environmental Health Sciences [NIEHS] National Toxicology Program [NTP] U.S. Food and Drug Administration [FDA] Tox21 Assay Overview: Compound auto fluorescence often interferes with screening of the compound library against various biological targets and signaling pathways. Some of these compounds may have fluorophoric properties. Such properties may interfere with the assay outputs resulting in false positives and/or negatives. To decrease such complications and ensure the compound activities are relevant in terms of biological response, the Tox21 10K compound library was screened for auto fluorescence. From the fluorophores used as reporter signals in our screening assays, the auto fluorescence equivalencies of compounds against three fluorophores have been evaluated: Triamterene, Fluorescein and Rose Bengal sodium for blue, green and red fluorescence, respectively. The fluorescence intensities were measured using Excitation/Emission wavelengths at 405/460nm, 485/535nm and 540/590nm for blue, green and red labels, respectively. This assay includes the red fluorescence data.
Tox21 Assay Protocol Summary: 2,000 HepG2 cells in 5 uL of culture medium (MEM containing 10% FBS) per well were dispensed into black wall/clear bottom 1536-well plates using a Multidrop Combi Dispenser (ThermoFisher Scientific, Waltham, MA). The assay plates were incubated overnight at 37 C to allow cell attachment to the well bottom, followed by the transfer of 23 nL compound or DMSO vehicle by a pintool work station (Kalypsys , San Diego, CA). After the assay plates were incubated for 1 hr at 37 C and 5% CO2, fluorescence intensities in the assay plates were measured by an Envision (PerkinElmer, Shelton, CT) plate reader using three labels for measuring blue, green and red fluorescence at […] 460, 535 and 590 nm respectively.
% is scaled to controls: 0 for no effect and ±100 for the full control effect.

**Q.** With `CCC(NC(C)C)C(O)c1ccc(O)c(O)c1` (stereo not given) as the molecule, how does the “fluorescence, relative to Rose Bengal” value read?
**A.** -0.457%

**Q.** For `CC(=O)OCC(=O)[C@@]1(O)CC[C@H]2[C@@H]3CCC4=CC(=O)CC[C@]4(C)C3=CC[C@@]21C`, which “fluorescence, relative to Rose Bengal” value is on record?
**A.** -0.691%

**Q.** For `O=C1CCC(c2ccccc2)(C2CCN(Cc3ccccc3)CC2)C(=O)N1` (stereo not given), which “fluorescence, relative to Rose Bengal” value is on record?
**A.** -0.67%

**Q.** With `C[Se]CC[C@H](N)C(=O)O` as the molecule, how does the “fluorescence, relative to Rose Bengal” value read?
**A.** -0.338%

**Q.** Which “fluorescence, relative to Rose Bengal” value does the source give for `CN[C@@H]1[C@@H](O[C@H]2O[C@H](CO)[C@@H](N)[C@H](O)[C@H]2O)O[C@H]2C[C@@H](N)[C@@H](O[C@H]3[C@H](O)[C@@H](O)[C@H](N)C[C@@H]3N)O[C@@H]2[C@@H]1O` here?
**A.** -0.205% [at 18.6 µM]

**Q.** Which outcome does the source give for `CO[C@H](C(=O)[C@@H](O)[C@@H](C)O)C1Cc2cc3cc(O[C@H]4C[C@@H](O[C@H]5C[C@@H](O)[C@H](O)[C@@H](C)O5)[C@@H](O)[C@@H](C)O4)c(C)c(O)c3c(O)c2C(=O)[C@H]1O[C@H]1C[C@@H](O[C@H]2C[C@@H](O[C@H]3C[C@](C)(O)[C@H](O)[C@@H](C)O3)[C@H](O)[C@@H](C)O2)[C@H](O)[C@@H](C)O1` (stereo not given in full) here?
**A.** inactive

**Q.** With `CC/C(=C(/CC)c1ccc(OP(=O)(O)O)cc1)c1ccc(OP(=O)(O)O)cc1` as the molecule, how does the “fluorescence, relative to Rose Bengal” value read?
**A.** -0.379%

**Q.** For `Nc1nc(NC2CC2)c2ncn([C@@H]3C=C[C@@H](CO)C3)c2n1`, which “fluorescence, relative to Rose Bengal” value is on record?
**A.** -0.211%

**Q.** With `CN(C)CCc1c[nH]c2ccc(Cn3cncn3)cc12` as the molecule, how does the “fluorescence, relative to Rose Bengal” value read?
**A.** 0.0503%

**Q.** For `CC(=O)O[C@H]1C[C@@H]2CC[C@@H]3[C@H](CC[C@@]4(C)[C@H]3C[C@H]([N+]3(C)CCCCC3)[C@@H]4OC(C)=O)[C@@]2(C)C[C@@H]1[N+]1(C)CCCCC1`, which “fluorescence, relative to Rose Bengal” value is on record?
**A.** -0.567%

**Q.** For `CC(C)NCC1CCc2cc(CO)c([N+](=O)[O-])cc2N1` (stereo not given), which “fluorescence, relative to Rose Bengal” value is on record?
**A.** -0.24% [at 18.6 µM]

**Q.** For `CCC(=O)OC(OP(=O)(CCCCc1ccccc1)CC(=O)N1C[C@H](C2CCCCC2)C[C@H]1C(=O)O)C(C)C` (stereo not given in full), which “fluorescence, relative to Rose Bengal” value is on record?
**A.** 0.477%

**Q.** With `CNC(=O)OCc1cccc(COC(=O)NC)n1` as the molecule, how does the “fluorescence, relative to Rose Bengal” value read?
**A.** 0.0943%

**Q.** With `CC1(C)S[C@@H]2[C@H](NC(=O)[C@@H](NC(=O)N3CCNC3=O)c3ccccc3)C(=O)N2[C@H]1C(=O)O` as the molecule, how does the “fluorescence, relative to Rose Bengal” value read?
**A.** 0.109% [at 18.6 µM]

**Q.** For `CC[C@@]1([C@@H]2O[C@@H]([C@H]3O[C@@](O)(CO)[C@H](C)C[C@@H]3C)C[C@@H]2C)CC[C@H]([C@]2(C)CC[C@]3(C[C@H](O)[C@@H](C)[C@@H]([C@@H](C)[C@@H](OC)[C@H](C)C(=O)O)O3)O2)O1` (stereo in doubt), which outcome is on record?
**A.** inactive

**Q.** Which “fluorescence, relative to Rose Bengal” value does the source give for `COc1cccc(-c2ccc(/C=C\CN3CCCCCC3)cc2Cl)c1` here?
**A.** -0.0247% [at 91.3 µM]

**Q.** For `O=P(O)(O)OP(=O)(O)OP(=O)(O)O`, which “fluorescence, relative to Rose Bengal” value is on record?
**A.** 0.518%

**Q.** For `COC(=O)[C@H]1[C@H]2C[C@H]3c4[nH]c5ccccc5c4CCN3C[C@H]2CC[C@@H]1O`, which “fluorescence, relative to Rose Bengal” value is on record?
**A.** -0.013%

**Q.** Which “fluorescence, relative to Rose Bengal” value does the source give for `CC[C@H]1OC(=O)C[C@@H](O)[C@H](C)[C@@H](O[C@@H]2O[C@H](C)[C@@H](O)[C@H](N(C)C)[C@H]2O)[C@@H](CCN2C[C@H](C)C[C@H](C)C2)C[C@@H](C)C(=O)/C=C/C(C)=C/[C@@H]1CO[C@@H]1O[C@H](C)[C@@H](O)[C@@H](OC)[C@H]1OC` here?
**A.** -0.169%

**Q.** For `CC(=O)N(C)C`, which outcome is on record?
**A.** inactive

**Q.** For `O=C(O)COc1ccccc1/C=N/NC(=O)c1ccncc1`, which “fluorescence, relative to Rose Bengal” value is on record?
**A.** 0.0409%

**Q.** Which “fluorescence, relative to Rose Bengal” value does the source give for `N#Cc1nc(Cl)c(Cl)c(Cl)c1Cl` here?
**A.** 0.002% [at 91.3 µM]

**Q.** For `O=c1[nH]c(=O)n([C@H]2C[C@H](O)[C@@H](CO)O2)cc1/C=C/Br`, which “fluorescence, relative to Rose Bengal” value is on record?
**A.** 0.0209%

**Q.** For `CC1CCCCN1CCCOC(=O)c1ccccc1` (stereo not given), which “fluorescence, relative to Rose Bengal” value is on record?
**A.** -0.417%

**Q.** For `CC/C=C\C/C=C\C/C=C\C/C=C\C/C=C\C/C=C\CCC(=O)O`, which “fluorescence, relative to Rose Bengal” value is on record?
**A.** 0.265%

**Q.** For `NC(=S)NS(=O)(=O)c1ccc(N)cc1`, which “fluorescence, relative to Rose Bengal” value is on record?
**A.** -0.0123%

**Q.** With `CCOC(=O)[C@H](CCc1ccccc1)N[C@@H](C)C(=O)N1[C@H](C(=O)O)C[C@H]2CCCC[C@@H]21` as the molecule, how does the outcome read?
**A.** inactive

**Q.** Which “fluorescence, relative to Rose Bengal” value does the source give for `FC(F)(F)C(F)(F)C(F)(F)C(F)(F)C(F)(F)F` here?
**A.** 0.0085%

**Q.** With `OCCCNc1ccccc1` as the molecule, how does the “fluorescence, relative to Rose Bengal” value read?
**A.** -0.584%

**Q.** For `CNCC(=O)N[C@@H](CCCN=C(N)N)C(=O)N[C@H](C(=O)N[C@@H](Cc1ccc(O)cc1)C(=O)N[C@H](C(=O)N[C@@H](Cc1cnc[nH]1)C(=O)N1CCC[C@H]1C(=O)N[C@@H](C)C(=O)O)C(C)C)C(C)C`, which “fluorescence, relative to Rose Bengal” value is on record?
**A.** 0.687%

**Q.** Which “fluorescence, relative to Rose Bengal” value does the source give for `CCOc1ccc(NC(=S)Nc2ccc(OCC)cc2)cc1` here?
**A.** 0.217%

**Q.** With `C[C@H](NCCc1ccc(O)cc1)[C@H](O)c1ccc(O)cc1` as the molecule, how does the “fluorescence, relative to Rose Bengal” value read?
**A.** 0.0211%

**Q.** Which “fluorescence, relative to Rose Bengal” value does the source give for `O=C(O)Cc1nn(Cc2ccc(Br)cc2F)c(=O)c2ccccc12` here?
**A.** 0.101%

**Q.** For `Nc1c(CC(=O)O)cccc1C(=O)c1ccccc1`, which outcome is on record?
**A.** inactive

**Q.** Which “fluorescence, relative to Rose Bengal” value does the source give for `CC[C@@H](C)[C@H](N)C(=O)O` here?
**A.** -0.177%

**Q.** With `NCC1CCC(C(=O)O)CC1` (stereo not given) as the molecule, how does the “fluorescence, relative to Rose Bengal” value read?
**A.** 0.566% [at 18.6 µM]

**Q.** Which outcome does the source give for `CSCC[C@H](NC(=O)[C@H](Cc1ccc(OS(=O)(=O)O)cc1)NC(=O)[C@@H](N)CC(=O)O)C(=O)NCC(=O)N[C@@H](Cc1c[nH]c2ccccc12)C(=O)N[C@@H](CCSC)C(=O)N[C@@H](CC(=O)O)C(=O)N[C@@H](Cc1ccccc1)C(N)=O` here?
**A.** inactive

**Q.** Which “fluorescence, relative to Rose Bengal” value does the source give for `C[S+](C)CCC(N)C(=O)O` (stereo not given) here?
**A.** 0.282%

**Q.** For `CO/N=C(\C(=O)N[C@@H]1C(=O)N2C(C(=O)O)=C(CSc3nc(C)c(CC(=O)O)s3)CS[C@H]12)c1csc(N)n1`, which “fluorescence, relative to Rose Bengal” value is on record?
**A.** -0.333%

**Q.** Which outcome does the source give for `CN=C(N)NCCC[C@H](N)C(=O)O` here?
**A.** inactive
